# In the library only some 7.3% were active in any assay of this set; here they are far more common.
# NPC1 prom act: activators of NPC1 promoter; Huh7 NPC1 promoter luciferase reporter, 24 h; Potency, µM (top dose mostly 9.22 µM), for the others: at the highest dose activation, actives largely listed as activators; hit rate 2.4% among 320,000; also: % of control where 0% means no effect; nearly all actives have a fitted effect of over 60% in size
#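 Huh7 reporter cells (NPC1 promoter driving luciferase) are dosed with compound for 24 h at 37 °C, 5% CO2; luciferase detection reagent is then added and luminescence measured after 10 min at ambient temperature.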
# ELG1 genotox: genotoxicity induction in ELG1-luciferase HEK293T cells. HEK293T ELG1-luciferase reporter, luminescence, 16 h. Potency, µM (highest dose often 46 µM), for inactives: at the top dose activity change, positive = activation, usual class: activators. hit rate 1.3% among 330,000; also: % of control where 0% means no effect; nearly all actives have a fitted effect of over 60% in size
#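 Reporter readout depends on ELG1 protein level, which increases with genetic stress. After 16 hr compound exposure at 37 °C, luciferase activity was quantified using ONE-Glo.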
# SMN2 splice enh: SMN2 splice variant enhancement | HEK293 SMN2-luciferase splicing reporter, luminescence, 30-36 h | Potency, µM (series often up to 46.1 µM), inactives show at the top dose activity change, positive = activation, actives largely listed as activators | hit rate 2.8% among 210,000 | AID 1458; also: % of control where 0% means no effect; nearly all actives have a fitted effect of over 55% in size
#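 HEK293 cells carry an SMN2 […]–luciferase reporter in which exon 7 inclusion puts luciferase in frame. Cells were plated 10-12 h before compound addition, then incubated 30-36 h at 37C. ONE-Glo luminescence was read; sodium butyrate at 4.5 mM final served as control.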
# p53 reactivation: re-activators of mutant p53; H1299 p53-A138V BP100-luciferase reporter, luminescence, 24 h; AID 504706; hit rate 0.063% among 320,000; Potency, µM (series often up to 92.2 µM), for inactives: at the highest dose activity change, positive = activation, usual class: activators; also: % of control where 0% means no effect; nearly all actives have a fitted effect of over 45% in size
#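 H1299 (p53-null), stable ts p53-A138V + BP100-Luc; 1000 cells/well, Opti-MEM/10% FBS; cpd 4 pt, 1:5; 24 h, 37 deg C, 5% CO2; detection reagent 10 min RT; luminescence.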
# Rab9 prom act: Rab9 promoter activation; Huh7 Rab9 promoter-luciferase reporter, luminescence, 24 h; Potency, µM (titrated, usually from 9.22 µM), for inactives: top-dose activation, negative = inhibition, usual class: activators; hit rate 2.8% among 320,000; AID 485297; also: % of control where 0% means no effect; nearly all actives have a fitted effect of over 60% in size
#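 Huh7 cells stably carrying Rab9 promoter–luciferase reporter, plated 1500 cells/well, compound added after 2 h and incubated 24 h at 37 °C; luciferase luminescence then read after 10 min with detection reagent.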
# FLuc modulator: firefly luciferase modulation, counter-screen for miR-21 project. P08659. purified FLuc, Km substrates, luminescence inhibition. Potency, µM (top dose mostly 57.5 µM), inactives show at the top dose activity change, negative = inhibition, usual class: inhibitors. hit rate 6.9% among 360,000;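 also: plate controls were vehicle for no effect and reference inhibitor for full effect; nearly all actives have a fitted effect of over 55% in size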
# Target sequence (P08659 whole entry, looked up): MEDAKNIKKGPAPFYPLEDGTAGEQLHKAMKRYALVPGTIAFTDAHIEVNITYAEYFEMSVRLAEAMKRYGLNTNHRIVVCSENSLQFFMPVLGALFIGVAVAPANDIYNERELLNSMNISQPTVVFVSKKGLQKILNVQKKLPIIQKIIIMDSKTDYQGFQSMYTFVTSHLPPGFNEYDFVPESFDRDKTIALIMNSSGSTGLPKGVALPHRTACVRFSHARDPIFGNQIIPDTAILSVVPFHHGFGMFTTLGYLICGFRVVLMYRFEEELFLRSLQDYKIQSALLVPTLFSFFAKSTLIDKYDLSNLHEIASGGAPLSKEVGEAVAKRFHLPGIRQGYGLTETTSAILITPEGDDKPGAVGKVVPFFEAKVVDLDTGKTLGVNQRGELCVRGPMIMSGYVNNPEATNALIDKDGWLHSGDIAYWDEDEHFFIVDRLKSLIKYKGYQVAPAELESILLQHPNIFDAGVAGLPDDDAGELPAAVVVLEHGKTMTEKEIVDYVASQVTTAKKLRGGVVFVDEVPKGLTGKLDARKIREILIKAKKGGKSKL
#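 Biochemical qHTS of compounds, final roughly 60 µM downward over six points, against 10 nM purified firefly luciferase using Km concentrations of substrates (10 uM D-luciferin, 10 uM ATP) in Tris acetate pH 7.5 buffer; luminescence output.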
# * marks the source's active call; other numbers are inactive results; ? = inconclusive; nt = no result given; [ ] = dose if it differs, or a comment. Calls follow the shape of the dose curve; as a rule, active = well fitted curve in the direction sought with a large enough effect; inconclusive = small, poorly fitted or top-dose-only effect, or another doubt; inactive = no such curve, though single readings can be large; an effect the other way counts as inactive or inconclusive. Potency is read from the fitted curve at half-maximal effect.
SMILES,NPC1 prom act,ELG1 genotox,SMN2 splice enh,p53 reactivation,Rab9 prom act,FLuc modulator
CC(C)C(=O)Nc1cccc(-c2nc3ncccc3o2)c1,-8%,5%,nt,6%,21%,-21%
CCC(C(=O)Nc1ccc2c(c1)OCCO2)n1nnc2ccccc2c1=O (configuration not stated),3.2µM*,?,nt,10%,?,13µM*
Cc1cc2c(cc1S(=O)(=O)Nc1ccc(C(C)C)cc1)OCCN2C,5%,nt,nt,nt,-3%,2%
Cn1ncc2c(Nc3cc(C(F)(F)F)ccc3Cl)ncnc21,nt,nt,nt,nt,nt,-1%
COc1ccc(-n2c(-c3ccco3)nc3c(cnn3-c3ccccc3Cl)c2=O)cc1,nt,nt,-8%,nt,nt,-8%
CC(C)(C)c1ccc(C(=O)NCc2cccnc2)cc1,22%,?,6%,17%,-18%,?
O=C(O)c1cccc(NC(=O)c2ccc3c(c2)C(=O)N(CC2CCCO2)C3=O)c1 (configuration not stated),5%,1%,4%,3%,1%,0.48µM*
O=C(NCc1ccccn1)Nc1ccccc1,?,?,nt,4%,1.6µM*,13µM*
Cc1cccc(C(=O)n2nc(-c3cccnc3)nc2NCc2ccc(F)cc2)c1,nt,nt,1%,nt,nt,-1%
COc1ccc(NC(=O)c2sc(SC)nc2N)cc1,?,18µM*,13µM*,?,?,12µM*
CCSc1cc(N2CCCC2)nc(-c2ccc(Cl)cc2)n1,-4%,-1%,nt,-3%,-5%,9%
Cc1nn2c(N)c(-c3ccccc3)cnc2c1-c1ccc(Cl)cc1,2.5µM*,?,nt,21%,3.5µM*,5.4µM*
CN[C@H]1[C@@H](O)[C@@H](NC)[C@@H]2O[C@@]3(O)C(=O)C[C@@H](C)O[C@H]3O[C@H]2[C@H]1O,nt,nt,-1%[20.6 µM],nt,nt,nt
O=C(Nc1nc(-c2ccccn2)cs1)c1ccc2c(c1)OCCO2,2.8µM*,?,nt,7%,1.8µM*,1.1µM*
Cc1ccc(NC(=O)c2ccccc2NC(=O)c2cccs2)cc1,-9%,4%,nt,-21%,4%,?
NS(=O)(=O)c1ccc(CCNC(=O)c2cc(-c3ccccc3)nc3ccccc23)cc1,-1%,-9%,-7%,-3%,-18%,?
CCOc1ccc2nc(NS(=O)(=O)c3ccc(NC(C)=O)cc3)sc2c1,2%,?,14%,14%,11%,3%
CSc1ccc(/C=C/c2cc(=O)c3ccccc3[nH]2)cc1,15%,13%,17%,9%,?,?
O=C(NCc1cccnc1)c1nn(-c2ccccc2F)nc1CO,nt,nt,-25%,nt,nt,-6%
COc1cccc(-c2ccc(SCC(=O)NC3CCCCC3)nn2)c1,0%,-3%,nt,3%,12%,15µM*
CCc1ccc(-n2nc3cc(C)c(N)cc3n2)cc1,0.32µM*,0.41µM*,nt,nt,0.13µM*,0.19µM*
CCN(CC)CCC(c1ccc(N(C)C)cc1)c1c(O)cc(OC)cc1OC (configuration not stated),-5%,2%,nt,-1%,-3%,1%
Cc1nc2ccc(C(=O)Nc3ccccc3Cl)cc2s1,2.5µM*,?,nt,-7%,1.1µM*,17µM*
COc1cc2[nH]c3c(N4CCN(c5ccccn5)CC4)ncnc3c2cc1OC,-13%,-5%,-39%,-11%,5%,13µM*
COc1ccccc1NS(=O)(=O)c1ccc(NC(=O)c2ccncc2)cc1,-1%,-4%,-43%,-7%,0%,-1%
SMILES,NPC1 prom act,ELG1 genotox,SMN2 splice enh,p53 reactivation,Rab9 prom act,FLuc modulator
COc1ccc(OC)c(Nc2ncnc3sccc23)c1,-28%,3%,nt,?,-2%,?
Cc1ccc(C)c(C(=O)O/N=C(\N)c2ccc(Br)cc2)c1,?,?,?,?,27%,15µM*
Cc1ccc2nc(-c3ccccc3)cc(C(=O)NCCCn3ccnc3)c2c1,1%,-2%,nt,4%,0%,21µM*
COC(=O)c1cc(OC)c(OC)c(OC)c1NC(=O)c1cc(=O)n(C)c(=O)n1C,nt,nt,1%,nt,nt,-6%
CC[C@H](C(=O)c1cccs1)C(O)(C(F)(F)F)C(F)(F)F,nt,nt,-2%[9.22 µM],nt,nt,nt
Cn1c(CCN2CCN(c3ccccn3)CC2)nc2cc(NC(=O)COc3ccccc3)ccc21,-8%,-15%,nt,-9%,-14%,-3%
CC(=O)Nc1c(-c2ccc3ccccc3c2)nc2ccccn12,?,21µM*,nt,?,?,1.9µM*
O=S(=O)(O)n1ccnc1 (tested in a mixture with another compound),nt,nt,-17%[9.22 µM],nt,nt,nt
CC(=O)c1ccc(-c2ccc(/C=C(/Sc3n[nH]c(C)n3)C(=O)O)o2)cc1,-3%,1%,nt,-1%,2%,6µM*
Cc1nn(C)cc1/C=C/C(=O)c1cccs1,?,18µM*,?,20µM*,?,5.4µM*
Cc1ccc(-c2onc3ccc(C4OCCO4)cc23)cc1,27%,10%,-1%,16%,?,7.6µM*
COc1ccc(-c2nnc(SCC(=O)NCc3ccccc3)nc2-c2ccc(OC)c(OC)c2)cc1OC,nt,nt,nt,nt,nt,-2%
O=C(Cc1cccs1)Nc1ccc(N2CCOCC2)cc1,?,?,?,?,?,17µM*
COc1cc(Cl)c(NC(=O)CN2C(=O)c3cccnc3Sc3ccccc32)c(OC)c1,nt,nt,1%,nt,nt,-8%
CC(C)(C)n1ncc2c(=O)n(Cc3cccc(C(F)(F)F)c3)cnc21,nt,nt,nt,nt,nt,-9%
Cc1ccc(NC(=O)c2ccc(OC(=O)COc3ccc(Cl)c(C)c3)cc2)cc1,2.2µM*,?,13µM*,?,3.5µM*,?
O=C(/C=C/c1ccccc1)c1ccccc1,0%,?,-30%,12%,-4%,2.4µM*
COc1ccc2c(c1)[nH]c1c(=O)n(Cc3ccco3)cnc12,?,18µM*,?,18%,?,-14%
O=C(COC(=O)c1ccccc1O)Nc1ccc2ccccc2c1,nt,7%,nt,?,nt,nt
COc1ccc(NC(=O)c2ccc3c(=O)n4nc(Nc5cccc(Cl)c5C)sc4nc3c2)cc1,nt,nt,nt,nt,nt,-8%
Cc1csc(NC(=O)c2ccccc2)n1,4µM*,?,nt,6%,3.5µM*,9.5µM*
O=C(O)c1[nH]c2c([N+](=O)[O-])cc([N+](=O)[O-])cc2c1C(=O)O,nt,nt,-1%[9.22 µM],nt,nt,nt
